From PubChem BioAssay AID1159580 (chemical genetic matrix, 2015)
Among all 5,500 compounds or so, about 2,000 (36%) were called active. Another 18% or so got no clear call; they are omitted. Rule as the data show it: active = normalized growth mostly below about 0.91 (no sharp cut-off); inconclusive = no clear call, values can overlap the other calls; inactive = mostly above about 0.92. The list shows a part of the results.

Assay: chemical genetic growth profiling, strain panel (AID 1159580);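 also: tested at 20 µM; growth read once vehicle control cultures reached saturation at 30 °C; 1 = growth at the plate median or of vehicle wells; lower values mean less growth of the strain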
Settings: S. cerevisiae deletion strains, growth OD
[1] = locus YAR019C, strain CDC15, stronger effect = lower value
[2] = locus YBL105C, strain PKC1, stronger effect = lower value
[3] = locus YBR135W, strain CKS1, stronger effect = lower value
[4] = locus YBR136W, strain MEC1, stronger effect = lower value
[5] = locus YBR160W, strain CDC28, stronger effect = lower value
[6] = locus YDL017W, strain CDC7, stronger effect = lower value
[7] = locus YDL028C, strain MPS1, stronger effect = lower value
[8] = locus YDL101C, strain DUN1, stronger effect = lower value
[9] = locus YDL108W, strain KIN28, stronger effect = lower value
[10] = locus YDL132W, strain cdc53, stronger effect = lower value
[11] = locus YDL214C, strain PRR2, stronger effect = lower value
[12] = locus YDR052C, strain DBF4, stronger effect = lower value
[13] = locus YDR054C, strain cdc34, stronger effect = lower value
[14] = locus YDR226W, strain ADK1, stronger effect = lower value
[15] = locus YDR477W, strain SNF1, stronger effect = lower value
[16] = locus YER123W, strain YCK3, stronger effect = lower value
[17] = locus YER133W, strain GLC7, stronger effect = lower value
[18] = locus YFL009W, strain cdc4, stronger effect = lower value
[19] = locus YFL029C, strain CAK1, stronger effect = lower value
[20] = locus YFR003C, strain YPI1, stronger effect = lower value
[21] = locus YFR019W, strain FAB1, stronger effect = lower value
[22] = locus YFR028C, strain CDC14, stronger effect = lower value
[23] = locus YGR040W, strain KSS1, stronger effect = lower value
[24] = locus YGR052W, strain FMP48, stronger effect = lower value
[25] = locus YGR092W, strain DBF2, stronger effect = lower value
[26] = locus YHR030C, strain SLT2, stronger effect = lower value
[27] = locus YHR079C, strain IRE1, stronger effect = lower value
[28] = locus YHR082C, strain KSP1, stronger effect = lower value
[29] = locus YHR205W, strain SCH9, stronger effect = lower value
[30] = locus YIL147C, strain SLN1, stronger effect = lower value
[31] = locus YJL095W, strain BCK1, stronger effect = lower value
[32] = locus YJL128C, strain PBS2, stronger effect = lower value
[33] = locus YJL157C, strain FAR1, stronger effect = lower value
[34] = locus YJR016C, strain ILV3, stronger effect = lower value
[35] = locus YJR066W, strain TOR1 (second series), stronger effect = lower value
[36] = locus YJR066W, strain TOR1, stronger effect = lower value
[37] = locus YKL048C, strain ELM1, stronger effect = lower value
[38] = locus YKL067W, strain YNK1, stronger effect = lower value
[39] = locus YKL101W, strain HSL1, stronger effect = lower value
[40] = locus YKL193C, strain SDS22, stronger effect = lower value
[41] = locus YKL203C, strain TOR2, stronger effect = lower value
[42] = locus YLR113W, strain HOG1, stronger effect = lower value
[43] = locus YLR133W, strain CKI1, stronger effect = lower value
[44] = locus YLR403W, strain SFP1, stronger effect = lower value
[45] = locus YML070W, strain DAK1, stronger effect = lower value
[46] = locus YMR001C, strain CDC5, stronger effect = lower value
[47] = locus YMR205C, strain PFK2 (second series), stronger effect = lower value
[48] = locus YMR277W, strain FCP1, stronger effect = lower value
[49] = locus YNL006W, strain LST8, stronger effect = lower value
[50] = locus YNL020C, strain ARK1, stronger effect = lower value
[51] = locus YNL161W, strain CBK1, stronger effect = lower value
[52] = locus YNL183C, strain NPR1, stronger effect = lower value
[53] = locus YNL207W, strain RIO2, stronger effect = lower value
[54] = locus YNL222W, strain SSU72, stronger effect = lower value
[55] = locus YNL307C, strain MCK1 (second series), stronger effect = lower value
[56] = locus YOL078W, strain AVO1, stronger effect = lower value
[57] = locus YOL136C, strain PFK27, stronger effect = lower value
[58] = locus YOR061W, strain CKA2, stronger effect = lower value
[59] = locus YOR119C, strain RIO1, stronger effect = lower value
[60] = locus YOR231W, strain MKK1, stronger effect = lower value
[61] = locus YOR329C, strain SCD5, stronger effect = lower value
[62] = locus YPL031C, strain PHO85, stronger effect = lower value
[63] = locus YPL153C, strain RAD53, stronger effect = lower value
[64] = locus YPL204W, strain HRR25, stronger effect = lower value
[65] = locus YPL209C, strain IPL1, stronger effect = lower value
[66] = locus YPL256C, strain CLN2, stronger effect = lower value
[67] = locus YPR025C, strain CCL1, stronger effect = lower value
[68] = locus YPR106W, strain ISR1, stronger effect = lower value
[69] = locus YPR111W, strain DBF20, stronger effect = lower value
[70] = strain NNK1, stronger effect = lower value
[71] = strain TSCII, stronger effect = lower value

Measured: normalized growth

O=C(c1ccc2ccccc2c1)N1CCN(c2ccnc3cc(Cl)ccc23)CC1
active: [26] 0.821
inactive: [1] 1 | [2] 1 | [3] 0.997 | [4] 0.997 | [5] 0.995 | [6] 0.998 | [7] 0.991 | [8] 0.994 | [9] 0.99 | [10] 0.987 | [11] 0.957 | [12] 0.988 | [13] 0.981 | [14] 1 | [15] 0.958 | [16] 0.947 | [17] 0.965 | [18] 0.993 | [19] 1 | [20] 1 | [21] 0.941 | [22] 0.997 | [23] 0.959 | [24] 1.08 | [25] 0.977 | [27] 0.968 | [28] 1.01 | [29] 0.904 | [30] 0.996 | [31] 0.94 | [32] 0.98 | [33] 0.974 | [34] 0.998 | [35] 0.947 | [36] 0.96 | [37] 0.974 | [38] 0.962 | [39] 0.958 | [40] 0.992 | [41] 0.991 | [42] 0.955 | [43] 0.95 | [44] 0.951 | [45] 0.959 | [46] 0.992 | [47] 0.973 | [48] 0.995 | [49] 0.995 | [50] 0.945 | [51] 0.997 | [52] 0.953 | [53] 0.994 | [54] 0.995 | [55] 0.921 | [56] 0.997 | [57] 0.952 | [58] 0.973 | [59] 1.03 | [60] 0.955 | [61] 0.995 | [62] 0.953 | [63] 0.962 | [64] 0.939 | [65] 0.998 | [66] 0.929 | [67] 0.988 | [68] 0.999 | [69] 0.984 | [70] 0.987 | [71] 0.998

O=C(Nc1ccc(C(F)(F)F)cc1)N1CCN(c2ccnc3cc(Cl)ccc23)CC1
inactive: [1] 0.984 | [2] 0.977 | [3] 0.987 | [4] 0.973 | [5] 0.973 | [6] 0.994 | [7] 0.981 | [8] 0.982 | [9] 0.983 | [10] 0.995 | [11] 1.01 | [12] 0.983 | [13] 0.975 | [14] 0.983 | [15] 0.997 | [16] 1.02 | [17] 1.01 | [18] 0.985 | [19] 0.965 | [20] 0.988 | [21] 0.999 | [22] 0.984 | [23] 1 | [24] 1.08 | [25] 0.975 | [26] 1.08 | [27] 1.04 | [28] 1.1 | [29] 0.995 | [30] 0.981 | [31] 1.1 | [32] 0.993 | [33] 1 | [34] 0.993 | [35] 1.02 | [36] 1.11 | [37] 0.996 | [38] 0.992 | [39] 1.01 | [40] 0.988 | [41] 1.06 | [42] 1.01 | [43] 0.994 | [44] 1.02 | [45] 1.01 | [46] 0.98 | [47] 1.01 | [48] 0.99 | [49] 0.991 | [50] 1 | [51] 0.978 | [52] 1.04 | [53] 0.99 | [54] 0.982 | [55] 0.979 | [56] 0.991 | [57] 1.01 | [58] 1.01 | [59] 1.06 | [60] 1.02 | [61] 0.991 | [62] 1.01 | [63] 1.01 | [64] 0.997 | [65] 0.984 | [66] 1 | [67] 0.983 | [68] 0.986 | [69] 0.979 | [70] 0.979 | [71] 0.977

CC1CCN(C(=O)CC#N)CC1
inactive: locus YAL013W, strain DEP1, stronger effect = lower value 1 | locus YBR229C, strain ROT2, stronger effect = lower value 1 | [8] 1.02 | locus YDL134C, strain PPH21, stronger effect = lower value 0.986 | locus YDR150W, strain NUM1, stronger effect = lower value 1.02 | locus YEL061C, strain CIN8, stronger effect = lower value 1.03 | locus YGR078C, strain PAC10, stronger effect = lower value 1 | [26] 1.06 | locus YHR087W, strain rtc3, stronger effect = lower value 1.02 | locus YJL187C, strain SWE1, stronger effect = lower value 0.981 | locus YJR043C, strain POL32, stronger effect = lower value 0.999 | locus YJR075W, strain HOC1, stronger effect = lower value 1.01 | locus YLR039C, strain RIC1, stronger effect = lower value 1.08 | locus YLR058C, strain SHM2 (second series), stronger effect = lower value 0.995 | locus YLR085C, strain ARP6, stronger effect = lower value 1.01 | locus YLR262C, strain YPT6, stronger effect = lower value 1.1 | locus YML094W, strain GIM5, stronger effect = lower value 0.991 | locus YMR219W, strain ESC1, stronger effect = lower value 1 | locus YMR263W, strain SAP30, stronger effect = lower value 0.985 | locus YNL153C, strain GIM3, stronger effect = lower value 1.01 | locus YNL298W, strain CLA4 (second series), stronger effect = lower value 0.957 | locus YNL322C, strain KRE1, stronger effect = lower value 0.992 | locus YNR030W, strain Alg12, stronger effect = lower value 0.981 | locus YOL006C, strain TOP1, stronger effect = lower value 1.01 | locus YPL055C, strain LGE1, stronger effect = lower value 0.979 | locus YPL241C, strain CIN2, stronger effect = lower value 0.996 | locus YPR135W, strain CTF4, stronger effect = lower value 1.02
